Results as given in the supplement of paper PMC12636033.
± gives the standard deviation of the averaged measurements. Over roughly 33,000 sequences, “E-score (rank enrichment, -0.5 to 0.5)” has its median near -0.0043; the highest 2% begin near 0.24. This excerpt belongs to a sample that is enriched for the highest values.

system: 2Sp-muMax20 (muMax20 with two 2,6-bis(methyl)pyridine Cys staples); experiment: PBM 8-mer E-score (E-score (rank enrichment, -0.5 to 0.5)); higher = stronger preferential binding
Protocol: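 Protein binding microarray (universal PBM chip covering all 10-mers in fixed probe flanks) with chemically synthesized human Max(13-93) bHLH-LZ analogs (not full-length Max) bearing noncanonical residues (hArg, Tha, Aib, Nle at 65) and aromatic Cys staples. Read-out per 8-mer (and its reverse complement): E-score (rank-based enrichment, -0.5 to 0.5) and Z-score of median probe intensity.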

Sequence | PBM 8-mer E-score
AACATAAC | 0.278 ± 0.052
AGGATGGC | -0.0191 ± 0.078
AATACCTA | 0.244 ± 0.03
CCGTCGGC | -0.232 ± 0.016
ACCTCGGA | -0.233 ± 0.0065
AGGAGCCC | 0.00737 ± 0.03
GATATAAA | 0.191 ± 0.046
AAATTATA | 0.301 ± 0.063
ATTAGTCC | 0.0528 ± 0.12
CCCTCGCA | 0.109 ± 0.031
CGCGCGTA | 0.176 ± 0.021
AGTTTCAA | -0.0457 ± 0.0064
GCAACGTA | -0.119 ± 0.038
GATCGATA | 0.0711 ± 0.063
GCTTTTAA | -0.0089 ± 0.0068
CCGTTCAA | 0.137 ± 0.026
CCCGTGTC | -0.204 ± 0.024
GCTAAACA | -0.106 ± 0.062
AGCATGCC | 0.0906 ± 0.028
TGCCCAAA | -0.0856 ± 0.086
AGACAGGG | -0.0986 ± 0.041
GCAGATAC | 0.04 ± 0.079
ATGCGCAA | 0.184 ± 0.017
CGTATACA | 0.0425 ± 0.12
GGCACCAA | 0.0196 ± 0.084

Sequence | PBM 8-mer E-score
ATATCCTA | 0.0987 ± 0.0053
TACTACTA | 0.247 ± 0.058
AAATGGCA | 0.155 ± 0.028
GATAATAA | 0.161 ± 0.11
GACTCAGC | -0.176 ± 0.036
CGCATACA | 0.0225 ± 0.14
CTAGTATA | 0.219 ± 0.023
CCCAAACC | 0.0283 ± 0.012
AGAATTTA | 0.284 ± 0.096
CTGTCTAC | -0.085 ± 0.0076
GACACTCA | -0.155 ± 0.12
ACGCGTGC | 0.177 ± 0.049
CTATGGGC | -0.0549 ± 0.074
ATCCCCAC | 0.247 ± 0.038
ATATTAAT | 0.318 ± 0.08
AAATAGAT | 0.227 ± 0.023
TGCTGCAA | 0.0638 ± 0.096
GGAATACC | -0.138 ± 0.015
ACTGTGGC | -0.025 ± 0.13
CACATCCA | 0.103 ± 0.042
ATATGGGA | 0.136 ± 0.11
AACATAAT | 0.285 ± 0.053
CACGCGTC | 0.2622 ± 0.0015
ACCGCCCT | -0.0858 ± 0.06
CGGCTTCC | -0.166 ± 0.13

Sequence | PBM 8-mer E-score
AAAAGGCG | 0.0426 ± 0.024
CATGCATA | 0.207 ± 0.0092
CGGAGTTA | -0.187 ± 0.057
CATGTACA | 0.143 ± 0.1
AGGCGGGA | 0.0612 ± 0.085
ACCCCTGG | -0.144 ± 0.039
CTATCCCC | 0.0647 ± 0.044
AATGCTTC | 0.126 ± 0.0042
CTGCCCGC | -0.0236 ± 0.011
CCTGCCAC | -0.0854 ± 0.043
GCGGCCAC | -0.292 ± 0.061
CAGAAAAG | 0.0222 ± 0.11
GATGGGTA | 0.249 ± 0.014
GCCAGTCC | -0.152 ± 0.14
ATTACTTG | 0.18 ± 0.017
AACTATAA | 0.199 ± 0.015
AATTTTCA | 0.146 ± 0.05
AGCACCGC | -0.216 ± 0.056
AGACAATG | 0.00664 ± 0.0054
GCGATGCC | -0.221 ± 0.0047
TATTCAAA | 0.197 ± 0.036
GATAAACC | -0.167 ± 0.039
GTTATAGA | 0.175 ± 0.05
GGCTCAAC | -0.0877 ± 0.06
CGAGGAAG | -0.0173 ± 0.064

Sequence | PBM 8-mer E-score
CATGCAGG | 0.0699 ± 0.036
AGAAACCG | -0.0327 ± 0.035
CATTCCTA | 0.0858 ± 0.042
ATTAATCA | 0.259 ± 0.059
TGACACCA | -0.0859 ± 0.034
AATGAATT | 0.179 ± 0.031
ATGATACC | 0.11 ± 0.016
CAACGTGG | 0.0662 ± 0.077
CGCTTATA | 0.116 ± 0.018
GGTTTTTA | 0.118 ± 0.05
ATAATGTA | 0.261 ± 0.054
CACGTGTC | 0.377 ± 0.036
CGCCCCAG | 0.0339 ± 0.02
ATTTCAGA | 0.0234 ± 0.035
TAATAAAA | 0.231 ± 0.053
ATAATTAC | 0.297 ± 0.044
ATATTCAC | 0.109 ± 0.072
GCTGAGAA | -0.111 ± 0.028
GTAGAGAA | -0.00059 ± 0.14
AGCCTAAT | 0.0715 ± 0.12
AATATTAA | 0.33 ± 0.029
CACGTGAC | 0.406 ± 0.011
GGACTATA | 0.129 ± 0.085
GGTGTGTA | 0.0384 ± 0.034
TGCATGCA | 0.282 ± 0.038

Sequence | PBM 8-mer E-score
AACCCACC | 0.267 ± 0.025
CCTGGAGA | -0.136 ± 0.09
AACGCCCT | -0.0766 ± 0.052
AATTGTAC | 0.22 ± 0.0078
ACATACGC | 0.0353 ± 0.028
AAGCACTA | 0.0985 ± 0.0016
ATCTTAAT | 0.165 ± 0.044
CCTGATTA | 0.0465 ± 0.018
ATACCAGG | -0.136 ± 0.023
AATTAGTA | 0.268 ± 0.0095
GACTTTGA | 0.147 ± 0.062
GTTAATCA | 0.198 ± 0.048
CAAATCAA | 0.237 ± 0.0084
TAAACGAA | 0.143 ± 0.00096
CTCTTGGA | -0.112 ± 0.014
ATAACGTA | 0.107 ± 0.085
GATCACAC | 0.153 ± 0.019
CACAACGG | -0.145 ± 0.066
CATGCAAC | 0.281 ± 0.056
CGAAGAAA | 0.223 ± 0.059
GCTAACAA | -0.0747 ± 0.062
ACAAGTCT | 0.287 ± 0.028
ATAAGGAA | -0.0884 ± 0.043
CCAACTCA | -0.0281 ± 0.11
ATTAATCC | 0.0916 ± 0.0058

Sequence | PBM 8-mer E-score
ACGCACGA | 0.0583 ± 0.035
AATAGTAG | 0.0793 ± 0.083
ACCGGTAG | -0.253 ± 0.036
AAGGCCGG | -0.146 ± 0.023
CCACATGA | 0.241 ± 0.053
CAAATGGC | -0.0435 ± 0.002
AATTTGGG | 0.254 ± 0.017
AACGCGTG | 0.13 ± 0.022
CCCACCTC | -0.0411 ± 0.14
GACTTCAA | 0.0921 ± 0.077
ACTCCCCA | 0.282 ± 0.067
CATATATG | 0.308 ± 0.036
CGCGCGTC | 0.28 ± 0.0065
CCAGAGAC | -0.05 ± 0.076
ACGGCTAA | -0.0509 ± 0.014
GGGTGCAC | -0.0471 ± 0.01
AGAATTTC | -0.0921 ± 0.041
CTATATGC | 0.159 ± 0.037
ACATAAGT | 0.132 ± 0.017
ATAAATTG | 0.106 ± 0.026
GATTCAAA | 0.0206 ± 0.051
GAACGCAC | -0.0274 ± 0.025
GTATAAGA | 0.171 ± 0.024
TGATGCCA | 0.033 ± 0.029
GAAAATTA | 0.291 ± 0.063

Sequence | PBM 8-mer E-score
CTATCCTC | 0.0112 ± 0.011
ATACGTAT | 0.339 ± 0.022
TATCGATA | 0.28 ± 0.0074
CGTACGAA | 0.19 ± 0.0087
TAAATAAA | 0.129 ± 0.012
ATCATGCG | 0.136 ± 0.013
TTAATTAA | 0.303 ± 0.081
ACTGGCGC | 0.0318 ± 0.075
ATCTAACG | 0.0512 ± 0.018
GCACTCAA | -0.0947 ± 0.092
AAGTTCTA | 0.0127 ± 0.022
ATAATATC | 0.24 ± 0.082
ACCGCATG | 0.132 ± 0.074
ACATATAT | 0.309 ± 0.061
CCACTGAA | -0.0273 ± 0.065
ACACAATA | 0.247 ± 0.029
TAAATGTA | 0.281 ± 0.054
CCTGTATA | 0.0769 ± 0.072
ATATGATG | 0.181 ± 0.031
ATTCGTTG | -0.0514 ± 0.066
AAACATAG | 0.0784 ± 0.084
AGTGTACA | 0.138 ± 0.071
TTAGTCAA | -0.0593 ± 0.046
TACGTAAA | 0.183 ± 0.046
ATTAACTA | 0.16 ± 0.003

Sequence | PBM 8-mer E-score
CGGGACGA | -0.1379 ± 0.00041
AAGCATCC | -0.0641 ± 0.07
CCACGTGG | 0.455 ± 0.021
AACTTTAA | 0.0575 ± 0.063
ATACCATG | 0.102 ± 0.057
ACGATGGA | -0.164 ± 0.01
GTATTAAA | 0.134 ± 0.014
ATCTACCA | 0.119 ± 0.038
CGAGTAAC | -0.108 ± 0.036
ACGTGCAA | 0.212 ± 0.029
GACCCATC | -0.0849 ± 0.083
TTTATAAA | 0.246 ± 0.074
GATCTATA | -0.0283 ± 0.079
ATAGCATA | 0.204 ± 0.038
AGATGTGA | 0.199 ± 0.019
GAGGGCAA | 0.00807 ± 0.048
GGACGTGA | -0.181 ± 0.05
GATATATA | 0.204 ± 0.027
CCCACCCG | 0.29 ± 0.03
AATCACAA | 0.144 ± 0.036
ATTAACGA | 0.0547 ± 0.19
ATATAGGG | 0.0694 ± 0.043
CACGGCGC | -0.0163 ± 0.17
TATCCATA | 0.15 ± 0.012
CGCGTGCA | 0.263 ± 0.035

Sequence | PBM 8-mer E-score
ATCCAAGA | -0.0976 ± 0.054
GACTAGAA | 0.177 ± 0.023
ACTATTAG | -0.00553 ± 0.16
AATAATCA | 0.0327 ± 0.025
CATGTACG | 0.2899 ± 0.0015
ACGAGGTC | 0.0484 ± 0.023
ATTATAAT | 0.169 ± 0.1
AGATTGGG | 0.236 ± 0.005
ATATGGGC | 0.249 ± 0.04
CCATCGGG | -0.247 ± 0.14
CATAGTGA | 0.0514 ± 0.05
ATATCCCG | 0.0776 ± 0.056
CTTGTTTA | -0.0208 ± 0.029
ACCAAACC | 0.0152 ± 0.034
ACACAATG | 0.122 ± 0.025
ACGTAGAG | -0.0148 ± 0.051
CGGTGTGC | -0.209 ± 0.041
GAAGTCTA | 0.0975 ± 0.1
CAATAATA | 0.247 ± 0.045
GGCCTTAA | 0.0324 ± 0.052
AGGATCAC | 0.0434 ± 0.0027
ATAATACA | 0.271 ± 0.0055
